The nature of experiment [1]: BSK_MyoF_SRB: Viability Assessment in the BioMAP Diversity Plus: MyoF Assay (AID 2284267).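 Also: total protein by SRB absorbance in parallel cultures as cytotoxicity measure; cells assessed 24 h after compound addition.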 The settings on record: primary human lung fibroblasts. Summed up: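 In this viability endpoint, fibroblasts from human lung are treated for 24 h, TCA-fixed, SRB-stained (0.1%) and read at 560 nm. Gain of signal relative to DMSO defines activity.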
Read-out in experiment [2]: Matrix Metallopeptidase 1 (MMP1), MMP1 (gene 4312)
In words: BSK_MyoF_MMP1: BioMAP Diversity Plus: MyoF Assay for Matrix Metallopeptidase 1 (MMP1) Biomarker Activity (AID 2284268). Conditions: primary human lung fibroblasts. Put shortly:
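MMP1 measured by ELISA 24 h after dosing primary human lung fibroblasts; cytotoxicity checked in parallel cultures by sulforhodamine B total-protein staining read at 560 nm.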

Read-out in experiment [3]: TIMP metallopeptidase inhibitor 1 (TIMP1), TIMP1 (gene 7076)
In words: BSK_MyoF_TIMP1: BioMAP Diversity Plus: MyoF Assay for TIMP metallopeptidase inhibitor 1 (TIMP1) Biomarker Activity (AID 2284269). Conditions: primary human lung fibroblasts. Put shortly:
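TIMP-1 levels were determined by ELISA in human lung fibroblasts treated for 24 h. DMSO served as negative control and baseline for upward curve fitting.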

Read-out in experiment [4]: KRT18 (gene 3875)
Nature of the experiment: BSK_BF4T_Keratin818: BioMAP Diversity Plus: BF4T Assay for Keratin 818 Biomarker Activity (AID 2284266). The settings on record: primary human bronchial epithelial cells with fibroblasts. Put shortly:
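Keratin 8/18 levels quantified by ELISA after 24 h chemical treatment of bronchial epithelial cell/dermal fibroblast co-cultures, fitted in positive direction relative to DMSO. Parallel SRB staining tracks overt cytotoxicity.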

Read-out in experiment [5]: Matrix Metallopeptidase 1 (MMP1), MMP1 (gene 4312)
Nature of the experiment: BSK_BF4T_MMP1: BioMAP Diversity Plus: BF4T Assay for Matrix Metallopeptidase 1 (MMP1) Biomarker Activity (AID 2284270). The settings on record: primary human bronchial epithelial cells with fibroblasts. Summed up: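 MMP-1 quantified by ELISA in primary human bronchial epithelial/dermal fibroblast co-cultures, 24 hours post-dosing, with DMSO as baseline; parallel sulforhodamine B staining (560 nm) tracks overt cytotoxicity.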

Read-out in experiment [6]: Matrix Metallopeptidase 3 (MMP3), MMP3 (gene 4314)
Nature of the experiment: BSK_BF4T_MMP3: BioMAP Diversity Plus: BF4T Assay for Matrix Metallopeptidase 3 (MMP3) Biomarker Activity (AID 2284271). Conditions: primary human bronchial epithelial cells with fibroblasts. Put shortly:
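MMP-3 level read by ELISA after 24 h chemical exposure of bronchial epithelial cell/dermal fibroblast co-cultures, fitted upward relative to DMSO. Parallel cultures stained with 0.1% SRB after TCA fixation gauge overt cytotoxicity.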

Read-out in experiment [7]: Tissue plasminogen activator (tPA), PLAT (gene 5327)
In words: BSK_BF4T_tPA: BioMAP Diversity Plus: BF4T Assay for Tissue plasminogen activator (tPA) Biomarker Activity (AID 2284272). The settings on record: primary human bronchial epithelial cells with fibroblasts. Summed up:
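tPA level quantified by ELISA at 24 h post-treatment in bronchial epithelial/dermal fibroblast co-cultures, gain of signal scored against DMSO baseline. Parallel cultures stained with 0.1% SRB (560 nm) to flag overt cytotoxicity.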

Read-out in experiment [8]: Plasminogen Activator Inhibitor-1 (PAI1), SERPINE1 (gene 5054)
In words: BSK_BF4T_PAI1: BioMAP Diversity Plus: BF4T Assay for Plasminogen Activator Inhibitor-1 (PAI1) Biomarker Activity (AID 2284273). Conditions: primary human bronchial epithelial cells with fibroblasts. Summed up: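 PAI-1 levels quantified by ELISA 24 h post-dosing in bronchial epithelial cell plus dermal fibroblast cultures. Signal gain referenced to DMSO baseline. Sulforhodamine B total-protein staining of parallel wells checked cytotoxicity.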

Experiment [9] can be described thus: BSK_BF4T_SRB: Viability Assessment in the BioMAP Diversity Plus: BF4T Assay (AID 2284274). The settings on record: primary human bronchial epithelial cells with fibroblasts. Summed up:
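Cytotoxicity measured as total protein: cells fixed with 10% TCA, stained with 0.1% SRB, read at 560 nm. Bronchial epithelial/dermal fibroblast co-culture, 24 h after dosing, with positive-direction fitting relative to DMSO.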

Read-out in experiment [10]: urokinase Plasminogen Activator (uPA), PLAU (gene 5328)
Nature of the experiment: BSK_BF4T_uPA: BioMAP Diversity Plus: BF4T Assay for urokinase Plasminogen Activator (uPA) Biomarker Activity (AID 2284275). The settings on record: primary human bronchial epithelial cells with fibroblasts. Put shortly:
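uPA levels measured by ELISA at 24 hours in BF4T cultures (bronchial epithelial cells plus dermal fibroblasts) and compared with DMSO; cytotoxicity tracked in parallel cultures by sulforhodamine B staining.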

Read-out in experiment [11]: Matrix Metallopeptidase 9 (MMP9), MMP9 (gene 4318)
In words: BSK_BF4T_MMP9: BioMAP Diversity Plus: BF4T Assay for Matrix Metallopeptidase 9 (MMP9) Biomarker Activity (AID 2284276). The settings on record: primary human bronchial epithelial cells with fibroblasts. Summed up:
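MMP-9 levels were measured by ELISA after 24 h exposure of bronchial epithelial cell/dermal fibroblast co-cultures, with DMSO as baseline. Parallel cultures were stained with 0.1% SRB after TCA fixation, read at 560 nm, to flag overt cytotoxicity.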

Read-out in experiment [12]: Interleukin-8 (IL8), CXCL8 (gene 3576)
In words: BSK_IMphg_IL8: BioMAP Diversity Plus: IMphg Assay for Interleukin-8 (IL8) Biomarker Activity (AID 2284277). Conditions: primary human endothelial cells with macrophages. Put shortly: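 IL-8 levels were measured by ELISA 24 h after dosing in primary human venular endothelial cell–macrophage cultures, referenced to DMSO; parallel SRB staining monitored overt cytotoxicity.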

Read-out in experiment [13]: Intercellular Adhesion Molecule 1 (ICAM1), ICAM1 (gene 3383)
Nature of the experiment: BSK_BE3C_ICAM1: BioMAP Diversity Plus: BE3C Assay for Intercellular Adhesion Molecule 1 (ICAM1) Biomarker Activity (AID 2284278).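 Also: cell-surface ICAM-1 protein level quantified by ELISA.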 Conditions: primary human bronchial epithelial cells. Summed up:
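hu bronchial epithelial primary cells, 24 h cpd exposure, ICAM-1 ELISA; gain-of-signal fit vs DMSO baseline.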

Read-out in experiment [14]: Interferon-inducible T-cell alpha chemoattractant (ITAC), CXCL11 (gene 6373)
In words: BSK_BE3C_ITAC: BioMAP Diversity Plus: BE3C Assay for Interferon-inducible T-cell alpha chemoattractant (ITAC) Biomarker Activity (AID 2284279). The settings on record: primary human bronchial epithelial cells. Put shortly:
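The assay measures I-TAC levels by ELISA in human primary bronchial epithelial cell cultures 24 hours after chemical treatment. Values reflect signal increase over the DMSO baseline.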

Read-out in experiment [15]: Interleukin-8 (IL8), CXCL8 (gene 3576)
In words: BSK_BE3C_IL8: BioMAP Diversity Plus: BE3C Assay for Interleukin-8 (IL8) Biomarker Activity (AID 2284280). Conditions: primary human bronchial epithelial cells. Summed up: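 Dose human bronchial epithelial cells with chemical; incubate 24 h; quantify IL-8 by ELISA; fit response upward versus DMSO controls.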

Read-out in experiment [16]: Epidermal growth factor receptor (EGFR), EGFR (gene 1956)
Nature of the experiment: BSK_BE3C_EGFR: BioMAP Diversity Plus: BE3C Assay for Epidermal growth factor receptor (EGFR) Biomarker Activity (AID 2284281). Conditions: primary human bronchial epithelial cells. Summed up:
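ELISA read-out of EGFR levels on human bronchial epithelial primary cells collected 24 h post-dosing. DMSO served as negative control and baseline for gain-of-signal fitting.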

Read-out in experiment [17]: KRT18 (gene 3875)
In words: BSK_BE3C_Keratin818: BioMAP Diversity Plus: BE3C Assay for Keratin 818 Biomarker Activity (AID 2284282). Conditions: primary human bronchial epithelial cells. Put shortly: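 In this multiplexed primary-cell system, bronchial epithelial cells were dosed and harvested at 24 h. Keratin 8/18 was determined by ELISA and analysed for increases over DMSO controls.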

Read-out in experiment [18]: Matrix Metallopeptidase 9 (MMP9), MMP9 (gene 4318)
In words: BSK_BE3C_MMP9: BioMAP Diversity Plus: BE3C Assay for Matrix Metallopeptidase 9 (MMP9) Biomarker Activity (AID 2284283). The settings on record: primary human bronchial epithelial cells. Summed up:
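Cells were dosed, incubated 24 h, then assayed for MMP-9 by ELISA; activity was fitted upward against DMSO. The system used human lung primary bronchial epithelial cells, with SRB total-protein staining run alongside for cytotoxicity.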

Read-out in experiment [19]: Plasminogen activator inhibitor-1 (PAI1), SERPINE1 (gene 5054)
Nature of the experiment: BSK_CASM3C_PAI1: BioMAP Diversity Plus: CASM3C Assay for Plasminogen activator inhibitor-1 (PAI1) Biomarker Activity (AID 2284284). The settings on record: primary human coronary artery smooth muscle cells.

Read-out in experiment [20]: Monocyte Chemoattractant Protein-1 (MCP1), CCL2 (gene 6347)
In words: BSK_hDFCGF_MCP1: BioMAP Diversity Plus: hDFCGF Assay for Monocyte Chemoattractant Protein-1 (MCP1) Biomarker Activity (AID 2284285). Conditions: primary human foreskin fibroblasts. Put shortly:
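MCP-1 ELISA readout was taken 24 hours after dosing primary human dermal fibroblasts in the hDFCGF system, with DMSO as baseline. Parallel sulforhodamine B staining of total protein tracked overt cytotoxicity.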

Several values for one entry are separate records, joined by “and”; a condition that tells them apart may be missing. Identical values can stand only once. A structure can be active in one record and inactive in another. Activity calls are given as the source filed them. The calls were made as follows: active = hit-call score of the fitted dose curve at least 0.9, where 1 is the maximum; inactive = score below 0.9.

Turning to `O=C1OC2(c3ccc(O)cc3Oc3cc(O)ccc32)c2ccccc21`, the outcome in [1], in experiment [2] and in [3] was inactive.
Regarding `CC1(C)[C@H](C=C(Cl)Cl)[C@H]1C(=O)OCc1cccc(Oc2ccccc2)c1`, the result in [1], in experiment [2] and in [3] was inactive.
`CC(=O)OC(C)(C)C1CC=C(C)CC1` (configuration not stated): the result in experiment [1], in experiment [2] and in experiment [3] was inactive.
`C=C(F)C(=O)OC(C(F)(F)F)C(F)(F)F`: the outcome in experiment [4], in experiment [1], in experiment [2], in [3], in experiment [5] and in experiment [6] was inactive. The outcome in experiment [7], in experiment [8], in experiment [9], in experiment [10], in experiment [11] and in experiment [12] was inactive. Also, the outcome in [13], in experiment [14], in experiment [15], in experiment [16], in experiment [17] and in experiment [18] was inactive. Also, the outcome in experiment [19] and in experiment [20] was inactive.
`CC(=O)CCC=C(C)CCC=C(C)C`: the outcome in experiment [1], in experiment [2] and in experiment [3] was inactive.
For `CCCCN(CCO)CCO`, the outcome in experiment [13], in experiment [14], in experiment [15], in [16], in experiment [17] and in experiment [18] was inactive. Moreover, the outcome in [19] and in [20] was inactive.
Take `CCC(=O)OCC=Cc1ccccc1`: the result in [1], in experiment [2] and in experiment [3] was inactive.
Regarding `C=C(C)C(=O)OCCC(F)(F)C(F)(F)C(F)(F)C(F)(F)C(F)(F)C(F)(F)C(F)(F)C(F)(F)F`, the result in experiment [4], in [1], in experiment [2], in experiment [3], in experiment [5] and in [6] was inactive. Besides, the outcome in experiment [7], in [8], in experiment [9], in experiment [10], in experiment [11] and in experiment [12] was inactive. For the same compound, the result in [13], in experiment [14], in experiment [15], in [16], in [17] and in [18] was inactive. The outcome in experiment [19] and in experiment [20] was inactive.
Turning to `O=S(=O)(O)C(F)(F)C(F)(F)OC(F)(F)C(F)(F)F`, the outcome in [4], in [1], in [2], in experiment [3], in experiment [5] and in [6] was inactive. Moreover, the result in [7], in experiment [8], in experiment [9], in experiment [10], in [11] and in experiment [12] was inactive. Besides, the outcome in [13], in [14], in [15], in experiment [16], in experiment [17] and in [18] was inactive. The outcome in experiment [19] and in experiment [20] was inactive. In addition, the figures for the AC50 in [6] and in experiment [12] were 36.9 µM (active) and 41.7 µM (active), respectively.
With `CC(C)CCCC(C)(C)O`, the result in experiment [13], in experiment [14], in [15], in [16], in experiment [17] and in experiment [18] was inactive. The outcome in experiment [19] and in experiment [20] was inactive.
Consider `OCCN1CCOCC1`, for which the outcome in [1], in experiment [2] and in experiment [3] was inactive.
Take `O=C(O)C(F)(F)OC(F)(F)C(F)(F)OC(F)(F)C(F)(F)C(F)(F)C(F)(F)F`: the outcome in experiment [4], in experiment [1], in experiment [2], in experiment [5], in experiment [7] and in [8] was inactive. Besides, the result in [9], in experiment [10], in experiment [11], in [12], in [13] and in experiment [15] was inactive. Besides, the result in experiment [17], in experiment [18], in [19] and in experiment [20] was inactive. Besides, the AC50 (in general, the midpoint of the concentration-response curve, whichever way the signal moves) is 11.9 µM (active) and 8.26 µM (active) in experiment [3]; 12.9 µM (active) and 17.8 µM (active) in experiment [6]; 7.77 µM (active) and 7.6 µM (active) in experiment [14]; 35 µM (active) and 17.7 µM (active) in experiment [16].
For `CCCO[Si](OCCC)(OCCC)OCCC`, the result in [13], in [14], in experiment [15], in [16], in [17] and in experiment [18] was inactive. In addition, the result in [19] and in experiment [20] was inactive.
For the compound `COc1ccccc1NC(=O)CC(C)=O`, the outcome in experiment [1], in [2] and in [3] was inactive.

The values above are taken from PubChem BioAssay (EPA / NIEHS).
